Many of the other results were omitted from the sample, so hits are more common in it than they were.
ROS inducer: ROS inducers in U2OS cancer cells, primary screen, cell-based, H2DCF-DA fluorescence | U2OS ROS induction | ROS induction (% of piperlongumine), % at 10 µM | hit rate 2% among 46,000 | AID 624156, 2012; in the data active means ROS induction above about 79%, passing the limit was not always enough;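 further: 0% = DMSO vehicle median and 100% = reference compound median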
Numbers without * were called inactive.

Results for Cc1cccc(N(CC(=O)Nc2ccc(I)cc2C)S(C)(=O)=O)c1 ?
ROS inducer: 128.8*

Results for C[C@H]1CN([C@@H](C)CO)C(=O)Cc2cc(NC(=O)CCN3CCOCC3)ccc2O[C@@H]1CN(C)Cc1ccc(Cl)c(Cl)c1 ?
ROS inducer: 90.5*

How did Cc1ccc(S(=O)(=O)Nc2ccc3c(c2)C(=O)N([C@@H](C)CO)C[C@@H](C)[C@@H](CN(C)Cc2ccc(Oc4ccccc4)cc2)O3)cc1 do in these assays?
ROS inducer: 9.8

How did CSc1cccc(NC(=O)C(C)NS(=O)(=O)c2ccccc2)c1 (configuration not stated) do in these assays?
ROS inducer: -0.6

Results for C=CCNC(=O)c1cc2c(=O)n3ccccc3nc2n(CCC)c1=N ?
ROS inducer: 55.6

What do the screens show for `CCN(CC)C(=S)NC(=S)c1ccc(C)cc1`?
ROS inducer: -1.1

What do the screens show for `Cc1cc(C)n2nc(SC(C)C(=O)NCc3ccccc3Cl)nc2n1` (configuration not stated)?
ROS inducer: -13.0

How did CCn1c(SCc2nc3ccccc3c(=O)[nH]2)nc2ccccc2c1=O do in these assays?
ROS inducer: 94.2*

Results for O=c1c2cnn(-c3ccccc3)c2ncn1C/C=C/c1ccccc1 ?
ROS inducer: 26.4

Results for NC(=O)CSc1ccc(-c2cccs2)nn1 ?
ROS inducer: -20.0

How did COc1ccc(C2CC(=O)c3cnc(NCCc4ccccc4)nc3C2)cc1 (configuration not stated) do in these assays?
ROS inducer: 29.2

Results for Cc1[nH]c2ccccc2c1SCC(=O)NN ?
ROS inducer: -8.8

Results for Cc1cc2c(cc1S(=O)(=O)N1CCCCC1C)OCC(=O)N2 (configuration not stated) ?
ROS inducer: 14.9

How did CCN1CCN(c2ncnc3c2c(-c2ccccc2)cn3-c2ccc(Cl)cc2)CC1 do in these assays?
ROS inducer: 21.1

Results for COc1ccc(CN(C)C[C@H]2Oc3ccc(NC(=O)Cc4cn(C)c5ccccc45)cc3C(=O)N([C@H](C)CO)C[C@@H]2C)cc1 ?
ROS inducer: 184.9*

Results for O=C(CN1CC(=O)Oc2ccccc21)Nc1ccc(O)cc1 ?
ROS inducer: -9.6

Results for COc1ccc([Si](C)(C)[C@H]2[C@H](CCn3cc([C@H](O)c4ccccc4)nn3)O[C@@]3(C(=O)N(Cc4cccc(N5CCC5=O)c4)c4ccccc43)[C@@H]2C)cc1 ?
ROS inducer: 60.7

How did C[C@@H]1CN([C@H](C)CO)C(=O)c2cc(NC(=O)Cc3ccccc3)ccc2O[C@H]1CN(C)Cc1ccc(-c2ccccc2)cc1 do in these assays?
ROS inducer: 100.2*

How did O=C(Cn1c(=O)oc2cc(S(=O)(=O)NCc3ccccc3)ccc21)N1CCOCC1 do in these assays?
ROS inducer: -6.7

Results for Cc1cc(Cl)ccc1OC(C)C(=O)N1CCN(c2ccccc2F)CC1 (configuration not stated) ?
ROS inducer: 7.3

What do the screens show for `C[C@H](CO)N1C[C@H](C)[C@H](CN(C)Cc2ccc(-c3ccccc3)cc2)Oc2ccc(NC(=O)CCC(F)(F)F)cc2C1=O`?
ROS inducer: 9.2

What do the screens show for `COCCOC(=O)N1C(=O)[C@@]2(c3cc(C#CCNC(N)=O)ccc31)[C@H](C(=O)NC[C@H](O)c1ccccc1)[C@H]1C(=O)O[C@H](c3ccccc3)[C@H](c3ccccc3)N1[C@@H]2c1ccc(O)cc1`?
ROS inducer: 8.2

Results for COc1ccc(N(C)C(=O)c2cc3c(=O)oc4ccccc4c3s2)cc1 ?
ROS inducer: -7.0

What do the screens show for `O=S(=O)(N[C@@H]1CCCN(Cc2cccc(OCCO)c2)C1)c1ccc(Cl)c(Cl)c1`?
ROS inducer: 25.1

How did COc1ccc(C(=O)Nc2ccccc2C2(C)CC2)cc1 do in these assays?
ROS inducer: -17.4

What do the screens show for `Cc1sc2nc(SC/C=C/c3ccccc3)nc(N)c2c1C`?
ROS inducer: 15.1

How did COC(=O)c1c(NC(=O)c2ccc(S(=O)(=O)N3CCCCC3C)cc2)sc2c1CCN(C)C2 (configuration not stated) do in these assays?
ROS inducer: 42.1

What do the screens show for `C[C@H]1CN([C@@H](C)CO)C(=O)c2cccc(NC(=O)c3cnccn3)c2O[C@@H]1CN(C)Cc1ccc(-c2ccccc2)cc1`?
ROS inducer: 118.3*

What do the screens show for `CC(C)NC(=O)Nc1ccc2c(c1)CC(=O)N([C@H](C)CO)C[C@H](C)[C@H](CN(C)Cc1ccncc1)O2`?
ROS inducer: 112.9*

Source: PubChem BioAssay (Broad Institute)
